Test results as given in PubChem BioAssay AID1159580 (chemical genetic matrix, 2015).
The whole screen tested about 5,500 compounds, of which about 2,000 (36%) were called active. Not shown: some 18% with an inconclusive outcome. Cut-off read from the data, not from the text of the source: active = normalized growth mostly below about 0.91 (no sharp cut-off); inconclusive = no clear call, values can overlap the other calls; inactive = mostly above about 0.92. The list shows a part of the results.

Assay: chemical genetic growth profiling, strain panel (AID 1159580);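 note: tested at 20 µM; growth read once vehicle control cultures reached saturation at 30 °C; 1 = growth at the plate median or of vehicle wells; lower values mean less growth of the strain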
Conditions: S. cerevisiae deletion strains, growth OD

Measured: normalized growth

CC(=O)Nc1ccc(S(=O)(=O)Nc2onc(C)c2C)cc1
inactive: locus YAL021C, strain ccr4, hits give low values 0.984 | locus YAL026C, strain drs2, hits give low values 0.976 | locus YAL030W, strain snc1, hits give low values 0.98 | locus YBL061C, strain skt5, hits give low values 0.969 | locus YBR009C, strain hhf1, hits give low values 0.959 | locus YBR023C, strain chs3, hits give low values 0.97 | locus YBR171W, strain sec66, hits give low values 0.965 | locus YBR231C, strain swc5, hits give low values 0.981 | locus YBR279W, strain paf1, hits give low values 0.968 | locus YCL011C, strain gbp2, hits give low values 0.973 | locus YCL016C, strain dcc1, hits give low values 0.969 | locus YCL061C, strain MRC1, hits give low values 0.985 | locus YCL069W, strain vba3, hits give low values 0.972 | locus YCR088W, strain abp1, hits give low values 0.965 | locus YDL005C, strain med2, hits give low values 0.969 | locus YDL040C, strain nat1, hits give low values 0.969 | locus YDR001C, strain nth1, hits give low values 0.963 | locus YDR069C, strain doa4, hits give low values 0.962 | locus YDR137W, strain rgp1, hits give low values 0.959 | locus YDR159W, strain sac3, hits give low values 0.946 | locus YDR195W, strain ref2 0.948 | locus YDR297W, strain sur2, hits give low values 0.967 | locus YDR334W, strain swr1, hits give low values 0.975 | locus YDR335W, strain msn5, hits give low values 0.972 | locus YDR392W, strain spt3, hits give low values 0.929 | locus YEL003W, strain gim4, hits give low values 0.974 | locus YEL037C, strain rad23, hits give low values 0.971 | locus YEL061C, strain CIN8 (second series), hits give low values 0.956 | locus YER015W, strain faa2, hits give low values 0.986 | locus YER016W, strain bim1, hits give low values 0.96 | locus YER111C, strain swi4, hits give low values 0.975 | locus YER155C, strain BEM2 (second series), hits give low values 0.971 | locus YFR010W, strain ubp6, hits give low values 0.959 | locus YGL167C, strain pmr1, hits give low values 0.968 | locus YGL173C, strain kem1, hits give low values 0.969 | locus YGL227W, strain vid30, hits give low values 0.966 | locus YGL240W, strain doc1, hits give low values 0.981 | locus YGL253W, strain hxk2, hits give low values 0.994 | locus YHR013C, strain ard1, hits give low values 0.963 | locus YHR027C, strain rpn1, hits give low values 0.989 | locus YHR030C, strain SLT2, hits give low values 0.975 | locus YHR079C, strain IRE1, hits give low values 0.968 | locus YHR142W, strain chs7, hits give low values 0.965 | locus YJL092W, strain hpr5, hits give low values 0.971 | locus YJL095W, strain BCK1 (second series), hits give low values 0.975 | locus YJL095W, strain BCK1, hits give low values 1 | locus YJL115W, strain asf1, hits give low values 0.964 | locus YJL129C, strain trk1, hits give low values 0.983 | locus YJL154C, strain vps35, hits give low values 0.965 | locus YJL164C, strain tpk1, hits give low values 0.982 | locus YJL166W, strain qcr8, hits give low values 0.983 | locus YJL187C, strain SWE1, hits give low values 0.97 | locus YJR066W, strain TOR1, hits give low values 0.908 | locus YKL160W, strain elf1, hits give low values 0.984 | locus YKR026C, strain gcn3, hits give low values 0.967 | locus YKR091W, strain srl3, hits give low values 0.977 | locus YLL001W, strain dnm1, hits give low values 0.951 | locus YLL026W, hits give low values 0.961 | locus YLL041C, strain sdh2, hits give low values 0.978 | locus YLR027C, strain aat2, hits give low values 0.973 | locus YLR113W, strain HOG1, hits give low values 0.975 | locus YLR221C, strain rsa3, hits give low values 0.987 | locus YLR258W, strain gsy2, hits give low values 0.971 | locus YLR262C, strain YPT6 (second series), hits give low values 0.98 | locus YLR320W, strain mms22, hits give low values 0.972 | locus YLR342W, strain FKS1, hits give low values 0.974 | locus YLR357W, strain rsc2, hits give low values 0.951 | locus YLR370C, strain arc18, hits give low values 0.957 | locus YLR384C, strain iki3, hits give low values 0.962 | locus YML120C, strain ndi1, hits give low values 0.988 | locus YMR058W, strain fet3, hits give low values 0.971 | locus YMR125W, strain sto1, hits give low values 0.937 | locus YMR129W, hits give low values 0.979 | locus YMR205C, strain PFK2, hits give low values 0.936 | locus YMR231W, strain pep5, hits give low values 0.969 | locus YNL071W, strain lat1, hits give low values 0.975 | locus YNL183C, strain NPR1, hits give low values 0.926 | locus YNL209W, strain ssb2, hits give low values 0.975 | locus YNL248C, strain rpa49, hits give low values 1.02 | locus YNL322C, strain KRE1 (second series), hits give low values 0.98 | locus YNR049C, strain mso1, hits give low values 0.969 | locus YOR001W, strain rrp6, hits give low values 0.985 | locus YOR070C, strain gyp1, hits give low values 0.977 | locus YOR080W, strain dia2, hits give low values 0.954 | locus YOR083W, strain WHI5, hits give low values 0.997 | locus YOR106W, strain vam3, hits give low values 0.996 | locus YOR231W, strain MKK1, hits give low values 0.989 | locus YOR265W, strain rbl2, hits give low values 0.973 | locus YOR270C, strain vph1, hits give low values 0.922 | locus YOR290C, strain snf2, hits give low values 0.964 | locus YPL051W, strain arl3, hits give low values 0.985 | locus YPL078C, strain atp4, hits give low values 0.981 | locus YPL106C, strain sse1, hits give low values 0.97 | locus YPL240C, strain hsp82, hits give low values 0.99 | locus YPL256C, strain CLN2, hits give low values 0.955
